The source made the active and inactive calls.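 The calls were made as follows, unless noted: active = visually confirmed hit in the image check and inhibition above 20%; inconclusive = visually confirmed hit but inhibition not above 20%; inactive = no visual hit in the image check.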
assay: inhibitors of mutant huntingtin aggregation, primary screen, imaging, exon1htt(103Q)mCFP cells, high-content imaging (AID 483;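 active = visual image review flags a hit and inhibition of aggregation exceeds 20%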;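 also: compound exposure lasted 3 days before fixation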;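 as to nuclei count: percent of the per-plate median nuclei count of sample wells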); settings: exon1htt(103Q)mCFP cell line, aggregate imaging, at 2 µM; inhibition of aggregation: stronger effect = higher value; nuclei count: measured here: cell count, toxicity

Row | SMILES | nuclei count | inhibition of aggregation
1 | COc1ccccc1NC(=O)C1=C(C)Nc2nnnn2C1c1ccccc1OC (stereo not given) | 90.1% | -7.9% (inactive)
2 | CC(=O)NCCc1nc2ccccc2[nH]1 | 114% | -14% (inactive)
3 | S=C(c1ccc(-c2cc(Cl)ccc2Cl)o1)N1CCOCC1 | 111% | -14% (inactive)
4 | COc1ccc(Cl)cc1-c1n[nH]c(=S)o1 | 104% | -5.3% (inactive)
5 | O=c1[nH]c(SCc2ccccc2Cl)nc2c1CCCC2 | 77.2% | 36.1% (inactive)
6 | CSc1nc(C)cc(OCC(=O)N2CCOCC2)n1 | 104% | 25.5% (inactive)
7 | CCOc1ccc(N(CC(=O)NC2CCCCC2)S(=O)(=O)c2c(C)noc2C)cc1 | 117% | 33.7% (inactive)
8 | Oc1ccccc1-c1nnc(COc2ccc(Cl)cc2Cl)o1 | 127% | -1.7% (inactive)
9 | CC(=O)NC(C)c1nc2ccccc2n1C(C)C (stereo not given) | 98.7% | -2.2% (inactive)
10 | CC1CCCCC1NC(=O)CCCc1nc2ccccc2c(=O)[nH]1 (stereo not given) | 87.7% | 5.3% (inactive)
11 | c1ccc(-n2ncc3c(N4CCCCC4)ncnc32)cc1 | 108% | -2.1% (inactive)
12 | c1cc(CNc2ccc3c(c2)OCO3)ccn1 | 83.7% | 17.7% (inactive)
13 | O=C(CCn1c(=O)oc2ccccc21)N1CCCCCC1 | 123% | -23.8% (inactive)
14 | COc1ccccc1C(=O)N1CCN(C(=O)c2ccncc2)CC1 | 92.4% | -2.8% (inactive)
15 | O=C(NC1CCCC1)C1CCCN(S(=O)(=O)c2cccc3cccnc23)C1 (stereo not given) | 107% | 3.4% (inactive)
16 | N#Cc1c(-c2ccccc2)nc(N2CCCCCC2)[nH]c1=O | 102% | 1.9% (inactive)
17 | O=C(NC1CCCCC1)n1c(=O)oc2ccc(Cl)cc21 | 103% | -4.2% (inactive)
18 | O=C(Nc1ccccc1N1CCOCC1)c1ccc2ccccc2n1 | 92.8% | -18.1% (inactive)
19 | O=C(Nc1ccc(F)cc1)N(CCCN1CCOCC1)Cc1cc2cc3c(cc2[nH]c1=O)OCO3 | 105% | -34.9% (inactive)
20 | COc1c(S(=O)(=O)n2nc(C)cc2C)ccc(Cl)c1Cl | 120% | -8.9% (inactive)

Row | SMILES | nuclei count | inhibition of aggregation
21 | CCn1c(SCC(=O)Nc2ccc(Cl)cc2)nnc1C1CC1 | 127% | 12.1% (inactive)
22 | COc1cc2cc(C(c3nnnn3C3CCCC3)N(C)C3CCCCC3)c(=O)[nH]c2cc1OC (stereo not given) | 100% | -34.3% (inactive)
23 | COc1ccccc1OCCOCCn1cnc2ccccc2c1=O | 79.3% | 24.9% (inactive)
24 | Cc1cccnc1NC(=O)CCCN1C(=O)c2ccccc2C1=O | 102% | -11.4% (inactive)
25 | CCC1CCCCN1C(=O)C1CC(c2cc(Cl)c(OC)cc2OC)=NO1 (stereo not given) | 108% | 1.6% (inactive)
26 | CCOCCCNC(=O)C1CCC(CNS(=O)(=O)c2cccc3nsnc23)CC1 (stereo not given) | 103% | -28.4% (inactive)
27 | C=CCn1c(SCC(=O)NCC2CCCO2)nc2scc(-c3ccco3)c2c1=O (stereo not given) | 98.5% | -29.4% (inactive)
28 | CC1=C(C)CC2C(=O)N(c3cccc4ccccc34)C(=O)C2C1 (stereo not given) | 106% | 1.2% (inactive)
29 | O=C(O)c1ccc(-c2ccc(O)c(F)c2)cc1 | 89.9% | 11% (inactive)
30 | COC(=O)c1ccccc1NC(=O)N1CCCC1 | 99.5% | 0.5% (inactive)
31 | Cc1ccc(-n2c(Cn3cnc4ccccc43)nnc2SCC(=O)O)cc1 | 108% | -19.4% (inactive)
32 | Cc1ccc2c(c1C)NC(=O)C2(O)CC(=O)c1ccc2c(c1)OCO2 (stereo not given) | 96.2% | 34.5% (inactive)
33 | CC1=C(C(=O)Nc2cccnc2)C(c2ccc(C(C)C)cc2)n2ncnc2N1 (stereo not given) | 118% | -16.2% (inactive)
34 | c1ccc(CCn2nnnc2CN2CCN(C3CCCC3)CC2)cc1 | 112% | -9.3% (inactive)
35 | CN(C(=O)c1ccccc1Cl)c1ccccc1 | 107% | 3% (inactive)
36 | O=S(=O)(c1ccc(-c2csc(-c3cccnc3)n2)cc1)N1CCCCC1 | 102% | -2% (inactive)
37 | O=C(c1cnn2c(C(F)(F)F)cc(-c3ccco3)nc12)N1CCc2ccccc2C1 | 92.9% | 22.2% (inactive)
38 | COc1ccc(CCNc2oc(COc3ccccc3Cl)nc2C#N)cc1OC | 99.9% | -3% (inactive)
39 | Cc1ccc(-c2nnc(N(C)C(=O)c3ccccn3)s2)cn1 | 105% | -1.4% (inactive)
40 | Cn1c(=O)c2c(-c3ccccc3)n(CCCN3CCOCC3)cc2n(C)c1=O | 108% | -17.3% (inactive)

assay: inhibitors of E-selectin induction by TNFa, primary screen, imaging, HUVEC, immunofluorescence, MLSMR starter and 10KST1 sets (AID 487); settings: HUVEC TNFalpha-induced E-selectin immunofluorescence imaging, at 2 µM; inhibition: stronger effect = higher value; nuclei count: measured here: cell number, toxicity;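 as to inhibition: signal is fraction of cell area covered by stained E-selectin grains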;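 as to nuclei count: 100% = median nuclei count of all wells on the same plate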

Row | SMILES | nuclei count | inhibition
41 | COc1ccccc1NC(=O)C1=C(C)Nc2nnnn2C1c1ccccc1OC (stereo not given) | 82.2% | 8.8% (inactive)
42 | CC(=O)NCCc1nc2ccccc2[nH]1 | 106% | -6.5% (inactive)
43 | S=C(c1ccc(-c2cc(Cl)ccc2Cl)o1)N1CCOCC1 | 113% | -53.8% (inactive)
44 | COc1ccc(Cl)cc1-c1n[nH]c(=S)o1 | 111% | -86.8% (inactive)
45 | O=c1[nH]c(SCc2ccccc2Cl)nc2c1CCCC2 | 111% | -49.4% (inactive)
46 | CSc1nc(C)cc(OCC(=O)N2CCOCC2)n1 | 95% | -37.5% (inactive)
47 | CCOc1ccc(N(CC(=O)NC2CCCCC2)S(=O)(=O)c2c(C)noc2C)cc1 | 112% | -52.9% (inactive)
48 | Oc1ccccc1-c1nnc(COc2ccc(Cl)cc2Cl)o1 | 113% | -23.4% (inactive)
49 | CC(=O)NC(C)c1nc2ccccc2n1C(C)C (stereo not given) | 121% | -50.6% (inactive)
50 | CC1CCCCC1NC(=O)CCCc1nc2ccccc2c(=O)[nH]1 (stereo not given) | 79.6% | -11.1% (inactive)
51 | c1ccc(-n2ncc3c(N4CCCCC4)ncnc32)cc1 | 118% | -21.5% (inactive)
52 | c1cc(CNc2ccc3c(c2)OCO3)ccn1 | 112% | -91.7% (inactive)
53 | O=C(CCn1c(=O)oc2ccccc21)N1CCCCCC1 | 123% | -26.2% (inactive)
54 | COc1ccccc1C(=O)N1CCN(C(=O)c2ccncc2)CC1 | 76.2% | 12.3% (inactive)
55 | O=C(NC1CCCC1)C1CCCN(S(=O)(=O)c2cccc3cccnc23)C1 (stereo not given) | 132% | -68.3% (inactive)
56 | N#Cc1c(-c2ccccc2)nc(N2CCCCCC2)[nH]c1=O | 116% | -43.6% (inactive)
57 | O=C(NC1CCCCC1)n1c(=O)oc2ccc(Cl)cc21 | 107% | 23.4% (inactive)
58 | O=C(Nc1ccccc1N1CCOCC1)c1ccc2ccccc2n1 | 94.6% | 17.1% (inactive)
59 | O=C(Nc1ccc(F)cc1)N(CCCN1CCOCC1)Cc1cc2cc3c(cc2[nH]c1=O)OCO3 | 114% | -27.7% (inactive)
60 | COc1c(S(=O)(=O)n2nc(C)cc2C)ccc(Cl)c1Cl | 68.4% | -25.3% (inactive)

Row | SMILES | nuclei count | inhibition
61 | CCn1c(SCC(=O)Nc2ccc(Cl)cc2)nnc1C1CC1 | 97.1% | -54.5% (inactive)
62 | COc1cc2cc(C(c3nnnn3C3CCCC3)N(C)C3CCCCC3)c(=O)[nH]c2cc1OC (stereo not given) | 108% | -15.9% (inactive)
63 | COc1ccccc1OCCOCCn1cnc2ccccc2c1=O | 94.4% | 2.6% (inactive)
64 | Cc1cccnc1NC(=O)CCCN1C(=O)c2ccccc2C1=O | 87.7% | -32.4% (inactive)
65 | CCC1CCCCN1C(=O)C1CC(c2cc(Cl)c(OC)cc2OC)=NO1 (stereo not given) | 168% | -8.7% (inactive)
66 | CCOCCCNC(=O)C1CCC(CNS(=O)(=O)c2cccc3nsnc23)CC1 (stereo not given) | 119% | -19.9% (inactive)
67 | C=CCn1c(SCC(=O)NCC2CCCO2)nc2scc(-c3ccco3)c2c1=O (stereo not given) | 98.7% | 28.1% (inactive)
68 | CC1=C(C)CC2C(=O)N(c3cccc4ccccc34)C(=O)C2C1 (stereo not given) | 106% | -28.7% (inactive)
69 | O=C(O)c1ccc(-c2ccc(O)c(F)c2)cc1 | 104% | -11.2% (inactive)
70 | COC(=O)c1ccccc1NC(=O)N1CCCC1 | 115% | -45.5% (inactive)
71 | Cc1ccc(-n2c(Cn3cnc4ccccc43)nnc2SCC(=O)O)cc1 | 110% | -26.2% (inactive)
72 | Cc1ccc2c(c1C)NC(=O)C2(O)CC(=O)c1ccc2c(c1)OCO2 (stereo not given) | 110% | -44% (inactive)
73 | CC1=C(C(=O)Nc2cccnc2)C(c2ccc(C(C)C)cc2)n2ncnc2N1 (stereo not given) | 120% | -56% (inactive)
74 | c1ccc(CCn2nnnc2CN2CCN(C3CCCC3)CC2)cc1 | 118% | -40.7% (inactive)
75 | CN(C(=O)c1ccccc1Cl)c1ccccc1 | 92.5% | -28.1% (inactive)
76 | O=S(=O)(c1ccc(-c2csc(-c3cccnc3)n2)cc1)N1CCCCC1 | 116% | -30.5% (inactive)
77 | O=C(c1cnn2c(C(F)(F)F)cc(-c3ccco3)nc12)N1CCc2ccccc2C1 | 67% | -11.7% (inactive)
78 | COc1ccc(CCNc2oc(COc3ccccc3Cl)nc2C#N)cc1OC | 109% | -24.6% (inactive)
79 | Cc1ccc(-c2nnc(N(C)C(=O)c3ccccn3)s2)cn1 | 97.9% | -60.4% (inactive)
80 | Cn1c(=O)c2c(-c3ccccc3)n(CCCN3CCOCC3)cc2n(C)c1=O | 102% | -6.9% (inactive)
